# Results taken from PubChem BioAssay (Tox21).
# Results filed as inconclusive are left out. Unmarked numbers belong to inactive results. The source made the active and inactive calls. Calls come from the whole dose curve; as a rule, active = well fitted inhibition curve with a large enough effect in the repeat runs; inconclusive = weak or mixed curves; inactive = no such curve, though single readings can be large or run the other way.
# Target: Cytochrome P450 2C19 (Homo sapiens) (UniProt P33261)
# Sequence (P33261 whole entry, looked up): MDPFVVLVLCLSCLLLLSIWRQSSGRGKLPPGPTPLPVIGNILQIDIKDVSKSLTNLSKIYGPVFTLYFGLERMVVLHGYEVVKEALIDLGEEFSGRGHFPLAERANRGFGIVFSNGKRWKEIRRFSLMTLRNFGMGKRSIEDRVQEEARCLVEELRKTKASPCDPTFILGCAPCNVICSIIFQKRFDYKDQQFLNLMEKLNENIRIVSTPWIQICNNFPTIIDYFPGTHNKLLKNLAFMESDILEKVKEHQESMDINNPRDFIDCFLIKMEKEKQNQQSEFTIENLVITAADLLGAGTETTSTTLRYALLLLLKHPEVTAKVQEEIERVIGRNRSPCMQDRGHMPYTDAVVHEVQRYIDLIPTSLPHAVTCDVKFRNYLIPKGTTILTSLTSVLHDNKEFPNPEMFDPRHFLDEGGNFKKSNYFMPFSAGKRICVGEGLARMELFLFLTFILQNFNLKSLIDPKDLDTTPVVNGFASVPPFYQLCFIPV
# Assay: Cytochrome P450 Family 2 Subfamily C Member 19 (CYP2C19) small molecule antagonists: luciferase reporter qHTS assay (AID 1671197); note: nearly all actives have a fitted effect of over 65% in size
# Conditions: P450-Glo CYP2C19 enzyme, luciferin luminescence, 1 h; series mostly up to 115 µM; activity change, negative = inhibition: at the top concentration
# Outline: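 Inhibition of CYP2C19 was scored from loss of luminescence in a P450-Glo proluciferin substrate assay, NADPH-started and run 1 h at 37C, with ketoconazole as positive control.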
# % is set by controls: 0 for no effect and ±100 for the full control effect; potency is the fitted concentration of half-maximal effect.
Compound,"activity change, negative = inhibition",Potency
COc1ccc(S(=O)(=O)N2c3ccc(Cl)cc3[C@@](O)(c3ccccc3Cl)[C@H]2C(=O)N2CCC[C@@H]2C(N)=O)cc1OC,8.42% [at 52.9 µM],–
CCCCCCCC/C=C\CCCCCCCC(=O)OCCCC,-24.4% [at 23.6 µM],–
COc1ccc(OC)c(Cl)c1,-17%,–
CCOC(=O)c1ccc(OC(=O)CCCCCN=C(N)N)cc1,-8.42% [at 52.9 µM],–
CC(C)CC(C)CC(C)CC(C)COC(=O)c1ccccc1C(=O)OCC(C)CC(C)CC(C)CC(C)C (stereo not given),–,65.9 µM (active)
CC(=C(CCOC(=O)C(C)C)SSC(CCOC(=O)C(C)C)=C(C)N(C=O)Cc1cnc(C)nc1N)N(C=O)Cc1cnc(C)nc1N,54.5% [at 52.9 µM],–
Nc1cccc(O)c1,–,73.1 µM (active)
CC(C)CCCC(C)(C)O,13.4%,–
CCC(C)NC(N)=O (stereo not given),24.6%,–
C[C@H](CCC(=O)O)[C@H]1CC[C@H]2[C@@H]3C(=O)C[C@@H]4CC(=O)CC[C@]4(C)[C@H]3CC(=O)[C@]12C,20.5% [at 52.9 µM],–
CC(C)OC(=O)CCCCC(=O)OC(C)C,-16.8%,–
O=S(=O)(O)CCN1CCN(CCO)CC1,1.39%,–
O=C(OCc1ccccc1)C(=O)OCc1ccccc1,-5.73%,–
COC(=O)CCc1ccc(OCC(O)CNC(C)C)cc1 (stereo not given),-8.75% [at 52.9 µM],–
CCOCCOCCOCC,26.4%,–
c1ccc2c(c1)ccc1c3ccccc3ccc21,-16.5% [at 52.9 µM],–
CCO[Si](CCCS)(OCC)OCC,–,35.6 µM (active)
COC(=O)CCCCCCCC(=O)OC,-8.66%,–
O=C(O)c1cc(Cl)cc([N+](=O)[O-])c1Cl,-11.8%,–
O=C1CCCC(=O)O1,-5.87%,–
CC(CC=O)CCCC(C)(C)O (stereo not given),–,79.2 µM (active)
COCCc1ccc(OCC2CO2)cc1 (stereo not given),25.1% [at 52.9 µM],–
Cc1ccc2ccc(Cl)cc2n1,-14.5% [at 52.9 µM],–
COc1cc(C(=S)N2CCOCC2)cc(OC)c1OC,–,21.9 µM (active)
COCCOCCOCCOCCO,-10.5%,–

# Target: Cytochrome P450 2C9 (Homo sapiens) (UniProt P11712)
# Sequence (P11712 whole entry, looked up): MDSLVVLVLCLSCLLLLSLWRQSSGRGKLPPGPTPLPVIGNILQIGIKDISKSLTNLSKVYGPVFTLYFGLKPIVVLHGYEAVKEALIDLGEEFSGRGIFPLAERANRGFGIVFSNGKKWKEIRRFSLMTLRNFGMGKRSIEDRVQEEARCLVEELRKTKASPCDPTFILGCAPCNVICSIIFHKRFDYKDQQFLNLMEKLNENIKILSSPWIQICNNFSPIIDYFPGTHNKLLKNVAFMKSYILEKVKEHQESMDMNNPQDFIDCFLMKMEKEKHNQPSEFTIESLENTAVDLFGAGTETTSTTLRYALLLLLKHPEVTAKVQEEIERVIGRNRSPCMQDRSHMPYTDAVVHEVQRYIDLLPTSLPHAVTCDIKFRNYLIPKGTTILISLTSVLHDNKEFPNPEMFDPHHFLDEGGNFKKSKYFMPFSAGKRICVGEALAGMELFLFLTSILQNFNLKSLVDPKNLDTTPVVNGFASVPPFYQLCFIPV
# Assay: Cytochrome P450 Family 2 Subfamily C Member 9 (CYP2C9) small molecule antagonists: luciferase reporter qHTS assay (AID 1671198); note: nearly all actives have a fitted effect of over 50% in size
# Conditions: P450-Glo CYP2C9 enzyme assay, luciferin luminescence; series mostly up to 115 µM; activity change, negative = inhibition: at the top concentration
# Outline: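 P450-Glo proluciferin substrate with CYP2C9 enzyme; 10 min RT preincubation, then NADPH regeneration 1 h at 37C; luciferin detection reagent 20 min RT, luminescence in relative luminescence units.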
Compound,Potency,"activity change, negative = inhibition"
COc1ccc(S(=O)(=O)N2c3ccc(Cl)cc3[C@@](O)(c3ccccc3Cl)[C@H]2C(=O)N2CCC[C@@H]2C(N)=O)cc1OC,17.4 µM (active),–
COc1ccc(OC)c(Cl)c1,–,-14.6%
CCOC(=O)c1ccc(OC(=O)CCCCCN=C(N)N)cc1,–,86.9% [at 53 µM]
CC(=C(CCOC(=O)C(C)C)SSC(CCOC(=O)C(C)C)=C(C)N(C=O)Cc1cnc(C)nc1N)N(C=O)Cc1cnc(C)nc1N,–,-7.85% [at 53 µM]
COC(=O)C1CC(=O)C(C(=O)OC)CC1=O (stereo not given),–,-7.95% [at 10.5 µM]
C[C@H](CCC(=O)O)[C@H]1CC[C@H]2[C@@H]3C(=O)C[C@@H]4CC(=O)CC[C@]4(C)[C@H]3CC(=O)[C@]12C,–,0.694% [at 53 µM]
CCCOC(=O)C(C)O (stereo not given),–,-18%
O=S(=O)(O)CCN1CCN(CCO)CC1,–,-9%
CCCCOC(=O)c1ccccc1,–,-17.7%
COC(=O)CCc1ccc(OCC(O)CNC(C)C)cc1 (stereo not given),–,2.56% [at 53 µM]
CCOCCOCCOCC,–,-6.09%
CO[C@@H]1[C@@H](OC(N)=O)[C@@H](O)[C@H](Oc2ccc3c(O)c(NC(=O)c4ccc(O)c(CC=C(C)C)c4)c(=O)oc3c2C)OC1(C)C,11 µM (active),–
C=Cc1ccccn1,–,2.54%
CCCC/C=C/C=C\C=O,–,-70.8%
CCCN1C[C@H](CSC)C[C@@H]2c3cccc4[nH]cc(c34)C[C@H]21,–,-19.7% [at 53 µM]
COC(=O)CCCCCCCC(=O)OC,–,-25.6%
O=C(O)c1cc(Cl)cc([N+](=O)[O-])c1Cl,71 µM (active),–
O=C1CCCC(=O)O1,12.6 µM (active),–
c1ccc2nccnc2c1,–,-18.6%
COCCOCCOCCOCCO,–,-2.24%

# Target: Cytochrome P450 1A2 (Homo sapiens) (UniProt P05177)
# Sequence (P05177 whole entry, looked up): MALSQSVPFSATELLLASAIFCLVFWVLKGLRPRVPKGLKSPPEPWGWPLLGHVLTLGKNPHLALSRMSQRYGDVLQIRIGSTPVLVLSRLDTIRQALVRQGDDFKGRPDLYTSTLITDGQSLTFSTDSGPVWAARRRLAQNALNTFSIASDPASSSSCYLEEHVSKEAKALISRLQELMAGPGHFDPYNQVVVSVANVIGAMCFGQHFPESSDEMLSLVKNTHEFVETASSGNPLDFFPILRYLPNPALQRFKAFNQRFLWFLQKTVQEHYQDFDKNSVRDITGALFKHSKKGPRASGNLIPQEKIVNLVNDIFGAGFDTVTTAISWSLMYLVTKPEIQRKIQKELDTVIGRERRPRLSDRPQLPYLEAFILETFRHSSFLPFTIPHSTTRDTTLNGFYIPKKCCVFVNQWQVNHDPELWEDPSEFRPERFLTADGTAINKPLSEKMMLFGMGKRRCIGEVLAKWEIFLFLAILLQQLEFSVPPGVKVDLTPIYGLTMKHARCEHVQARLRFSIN
# Assay: Cytochrome P450 Family 1 Subfamily A Member 2 (CYP1A2) small molecule antagonists: luciferase reporter qHTS assay (AID 1671199); note: nearly all actives have a fitted effect of over 50% in size
# Conditions: P450-Glo CYP1A2 enzyme, luciferin luminescence, 1 h; series mostly up to 53 µM; activity change, negative = inhibition: at the top concentration
# Outline: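 Luminescence from luciferin formed by CYP1A2 from a proluciferin substrate, read 20 min after detection reagent. Compound was pre-incubated 10 min with enzyme-substrate, and reaction started with NADPH regeneration solution for 1 h at room temperature; furafylline control.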
Compound,"activity change, negative = inhibition",Potency
CCCCCCCC/C=C\CCCCCCCC(=O)OCCCC,-17.7% [at 23.6 µM],–
CC(C)CC(C)CC(C)CC(C)COC(=O)c1ccccc1C(=O)OCC(C)CC(C)CC(C)CC(C)C (stereo not given),–,65.9 µM (active)
CC(=C(CCOC(=O)C(C)C)SSC(CCOC(=O)C(C)C)=C(C)N(C=O)Cc1cnc(C)nc1N)N(C=O)Cc1cnc(C)nc1N,6.77%,–
CC(C)CCCC(C)(C)O,-12.5% [at 115 µM],–
CCC(C)NC(N)=O (stereo not given),-20.4% [at 115 µM],–
CC(C)OC(=O)CCCCC(=O)OC(C)C,-16.4% [at 115 µM],–
O=S(=O)(O)CCN1CCN(CCO)CC1,-23.7% [at 115 µM],–
O=C(OCc1ccccc1)C(=O)OCc1ccccc1,-12.1% [at 115 µM],–
COC(=O)CCc1ccc(OCC(O)CNC(C)C)cc1 (stereo not given),12.2%,–
CCOCCOCCOCC,-15.1% [at 115 µM],–
CO[C@@H]1[C@@H](OC(N)=O)[C@@H](O)[C@H](Oc2ccc3c(O)c(NC(=O)c4ccc(O)c(CC=C(C)C)c4)c(=O)oc3c2C)OC1(C)C,-28.2%,–
CCCC/C=C/C=C\C=O,-14.2% [at 115 µM],–
CCCN1C[C@H](CSC)C[C@@H]2c3cccc4[nH]cc(c34)C[C@H]21,-19.3%,–
CCO[Si](CCCS)(OCC)OCC,-25.7% [at 115 µM],–
O=C(O)c1cc(Cl)cc([N+](=O)[O-])c1Cl,–,39.9 µM (active)
O=C1CCCC(=O)O1,-27.6% [at 115 µM],–
CC(CC=O)CCCC(C)(C)O (stereo not given),-24.8% [at 115 µM],–
O=C1O[C@@H]2[C@@H](O)[C@H](O)O[C@@H]2[C@H]1O,-9.56% [at 115 µM],–
COCCc1ccc(OCC2CO2)cc1 (stereo not given),-11%,–
Cc1ccc2ccc(Cl)cc2n1,–,15.5 µM (active)
